Common to all, as to experiment: protein-binding microarray (PBM); PBM: ~300 nM protein, 6 mM HEPES pH 7.8, 80 mM KCl, 0.5 mM EDTA, 0.5 mM EGTA, 6% glycerol, 35 ng/ul poly-dIdC, 1% milk, 1 h, room temperature; Ap Aiptasia and Nv Nematostella (sea anemones) / Co Capsaspora / Aq Amphimedon (sponge) / Dm Drosophila / Hu human; RHD is the Rel homology domain; high values mean tight binding
Holding throughout (conditions): dsDNA, one strand shown

The target in assay [1] is T1, GST-Ap-NF-kB RHD (Exaiptasia pallida (Aiptasia), UniProt A0A913YAJ5 2-422).
T1 sequence: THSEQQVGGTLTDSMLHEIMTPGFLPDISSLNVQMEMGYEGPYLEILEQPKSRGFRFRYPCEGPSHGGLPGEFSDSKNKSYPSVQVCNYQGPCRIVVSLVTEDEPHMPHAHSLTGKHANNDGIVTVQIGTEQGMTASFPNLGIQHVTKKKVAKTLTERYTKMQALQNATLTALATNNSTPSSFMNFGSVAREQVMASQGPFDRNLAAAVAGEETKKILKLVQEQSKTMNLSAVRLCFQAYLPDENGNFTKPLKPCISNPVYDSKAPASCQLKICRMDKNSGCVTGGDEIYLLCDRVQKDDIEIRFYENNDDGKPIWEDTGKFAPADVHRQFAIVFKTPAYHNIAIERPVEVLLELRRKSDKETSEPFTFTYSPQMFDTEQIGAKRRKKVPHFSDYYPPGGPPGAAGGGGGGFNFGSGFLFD

Assay [2] deals with T2, GST-Nv-NF-kB (Cys allele) (Nematostella vectensis, UniProt E5G601 2-411).
T2 sequence: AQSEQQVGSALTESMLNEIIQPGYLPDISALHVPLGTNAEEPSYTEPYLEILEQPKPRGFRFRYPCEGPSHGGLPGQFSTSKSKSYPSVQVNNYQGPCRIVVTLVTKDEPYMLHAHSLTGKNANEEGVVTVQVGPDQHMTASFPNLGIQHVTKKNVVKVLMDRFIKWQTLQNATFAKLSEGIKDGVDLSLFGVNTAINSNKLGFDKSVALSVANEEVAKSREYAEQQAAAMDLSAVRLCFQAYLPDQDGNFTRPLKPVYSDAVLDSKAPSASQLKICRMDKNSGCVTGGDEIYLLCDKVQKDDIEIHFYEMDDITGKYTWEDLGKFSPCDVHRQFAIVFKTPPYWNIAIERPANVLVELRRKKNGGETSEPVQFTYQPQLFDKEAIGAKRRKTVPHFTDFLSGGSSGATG

Assay [3] has as its target T3, GST-Co-NF-kB (Capsaspora owczarzaki, UniProt F1ARL5 200-546).
T3 sequence: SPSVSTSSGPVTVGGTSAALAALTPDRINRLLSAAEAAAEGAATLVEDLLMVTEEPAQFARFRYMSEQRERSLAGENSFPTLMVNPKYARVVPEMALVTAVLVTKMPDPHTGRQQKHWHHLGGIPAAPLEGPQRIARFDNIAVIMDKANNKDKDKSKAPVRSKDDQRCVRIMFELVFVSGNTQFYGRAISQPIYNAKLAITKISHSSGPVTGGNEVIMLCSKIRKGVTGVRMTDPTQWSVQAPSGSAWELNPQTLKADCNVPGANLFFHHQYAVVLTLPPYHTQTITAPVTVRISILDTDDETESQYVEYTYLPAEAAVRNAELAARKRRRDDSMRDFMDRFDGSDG

Assay [4] concerns the target T4, GST-Dm-Relish (Drosophila melanogaster, UniProt Q94527 99-473).
T4 sequence: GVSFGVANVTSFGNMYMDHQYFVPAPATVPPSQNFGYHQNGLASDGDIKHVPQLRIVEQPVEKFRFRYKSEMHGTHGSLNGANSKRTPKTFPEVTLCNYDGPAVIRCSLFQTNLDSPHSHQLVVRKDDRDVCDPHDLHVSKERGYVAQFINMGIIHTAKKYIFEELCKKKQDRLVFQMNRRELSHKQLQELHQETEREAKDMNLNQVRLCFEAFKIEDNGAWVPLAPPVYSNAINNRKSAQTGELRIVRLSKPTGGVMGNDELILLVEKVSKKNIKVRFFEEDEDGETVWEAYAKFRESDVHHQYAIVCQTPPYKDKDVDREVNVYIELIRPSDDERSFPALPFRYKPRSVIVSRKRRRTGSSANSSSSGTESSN

Assay [5] concerns the target T5, GST-Aq-NF-kB (Amphimedon queenslandica, UniProt A9Y5G7 2-389).
T5 sequence: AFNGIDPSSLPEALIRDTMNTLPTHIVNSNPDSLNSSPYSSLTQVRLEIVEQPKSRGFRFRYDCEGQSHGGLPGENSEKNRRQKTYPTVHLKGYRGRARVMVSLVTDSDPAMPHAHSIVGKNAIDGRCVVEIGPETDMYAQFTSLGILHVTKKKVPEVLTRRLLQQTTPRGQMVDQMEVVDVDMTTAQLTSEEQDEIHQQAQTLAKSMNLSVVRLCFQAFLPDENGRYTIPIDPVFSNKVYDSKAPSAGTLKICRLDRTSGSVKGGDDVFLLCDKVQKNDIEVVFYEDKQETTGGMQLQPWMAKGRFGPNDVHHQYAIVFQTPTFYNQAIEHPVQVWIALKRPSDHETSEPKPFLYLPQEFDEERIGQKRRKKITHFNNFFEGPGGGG

“CCGATTAACATCAAAAAAACCCATGATGTTAATCGGGTCTTGATTCGCTTGACGCTGCTG”: the binding signal in assay [1] was found to be 3.72 z-score; in assay [2], 4.44 z-score; in assay [3], 1.87 z-score; in assay [4], 6.31 z-score; in assay [5], 5.47 z-score.

Take “CCGATTAACATCAACCACCCCCCTGATGTTAATCGGGTCTTGATTCGCTTGACGCTGCTG”: the binding signal was 3.74 z-score in assay [1]; 2.31 z-score in assay [2]; 4.22 z-score in assay [3]; 4.6 z-score in assay [4]; 3.9 z-score in assay [5].

As to “CCGATTAACATCAAGGGGGTGACTGATGTTAATCGGGTCTTGATTCGCTTGACGCTGCTG”, the binding signal in assay [1] was found to be 4.68 z-score; in assay [2] it was 3.59 z-score; in assay [3], 3.04 z-score; in assay [4] it was 2.43 z-score; in assay [5] it was 4.26 z-score.

Turning to “CCGATTAACATCACGTATTTCCCTGATGTTAATCGGGTCTTGATTCGCTTGACGCTGCTG”, the binding signal in assay [1] came to 3.32 z-score; in assay [2] it was 4.03 z-score; in assay [3], 3.79 z-score; in assay [4], 4.26 z-score; in assay [5], 3.99 z-score.

Consider “CCGATTAACATCAGGGAAAACACTGATGTTAATCGGGTCTTGATTCGCTTGACGCTGCTG”, for which the binding signal in assay [1] was 3.49 z-score; in assay [2] it was 4.89 z-score; in assay [3], 4.18 z-score; in assay [4] it was 5.1 z-score; in assay [5], 6.06 z-score.

As for “CCGATTAACATCAAACACTCCCCTGATGTTAATCGGGTCTTGATTCGCTTGACGCTGCTG”, the binding signal in assay [1] turned out to be 4.43 z-score; in assay [2], 3.84 z-score; in assay [3], 3.52 z-score; in assay [4], 1.65 z-score; in assay [5], 4.61 z-score.

With “CCGATTAACATCAAATTCCCTCGTGATGTTAATCGGGTCTTGATTCGCTTGACGCTGCTG”, the binding signal in assay [1] stood at 3.11 z-score; in assay [2] it was 4.96 z-score; in assay [3] it was 2.32 z-score; in assay [4], 3.26 z-score; in assay [5], 4.09 z-score.

Regarding “CCGATTAACATCAGGGGGTAACCTGATGTTAATCGGGTCTTGATTCGCTTGACGCTGCTG”, the binding signal in assay [1] came to 6.07 z-score; in assay [2] it was 3.41 z-score; in assay [3] it was 5.91 z-score; in assay [4], 3.94 z-score; in assay [5], 5.48 z-score.

Turning to “CCGATTAACATCACGGGACCCCCTGATGTTAATCGGGTCTTGATTCGCTTGACGCTGCTG”, the binding signal in assay [1] is 6.47 z-score; in assay [2], 3.01 z-score; in assay [3], 1.75 z-score; in assay [4] it was 6.84 z-score; in assay [5], 3.7 z-score.

As to “CCGATTAACATCAGGGGCGCCCCTGATGTTAATCGGGTCTTGATTCGCTTGACGCTGCTG”, the binding signal in assay [1] was 7.03 z-score; in assay [2], 5.37 z-score; in assay [3] it was 3 z-score; in assay [4] it was 6.07 z-score; in assay [5], 8.59 z-score.

Take “CCGATTAACATCAAAAGACCCCCTGATGTTAATCGGGTCTTGATTCGCTTGACGCTGCTG”: the binding signal in assay [1] came to 6.38 z-score; in assay [2], 5.12 z-score; in assay [3], 3.12 z-score; in assay [4] it was 8.16 z-score; in assay [5], 6.25 z-score.

“CCGATTAACATCAGGGAAATAACTGATGTTAATCGGGTCTTGATTCGCTTGACGCTGCTG”: the binding signal in assay [1] came out at 2.57 z-score; in assay [2], 4.77 z-score; in assay [3], 3.96 z-score; in assay [4], 4.51 z-score; in assay [5], 6.11 z-score.

Consider “CCGATTAACATCAAGGGATTCCCTGATGTTAATCGGGTCTTGATTCGCTTGACGCTGCTG”, for which the binding signal in assay [1] was found to be 6.28 z-score; in assay [2] it was 5.98 z-score; in assay [3], 2.7 z-score; in assay [4], 9.45 z-score; in assay [5], 6.56 z-score.

The values above are taken from article PMC5700166.
